Source: PubChem BioAssay AID1421 (Emory University Molecular Libraries Screening Center, 2008)
In all, about 1,300 compounds went through this assay and about 140 (11%) were called active. No rule for the calls is given here. The list is a sample of the results. Entries with a potency or affinity are not part of this list.

target: Prostaglandin E2 receptor EP2 subtype (Homo sapiens) (UniProt P43116); assay: EP2 receptor modulators, dose response, cell-based, human EP2, PGE2 EC50 shift (AID 1421); conditions: EP2-expressing cells, PGE2 EC50 shift by compound; at 20 µM
Sequence (P43116 whole entry, looked up): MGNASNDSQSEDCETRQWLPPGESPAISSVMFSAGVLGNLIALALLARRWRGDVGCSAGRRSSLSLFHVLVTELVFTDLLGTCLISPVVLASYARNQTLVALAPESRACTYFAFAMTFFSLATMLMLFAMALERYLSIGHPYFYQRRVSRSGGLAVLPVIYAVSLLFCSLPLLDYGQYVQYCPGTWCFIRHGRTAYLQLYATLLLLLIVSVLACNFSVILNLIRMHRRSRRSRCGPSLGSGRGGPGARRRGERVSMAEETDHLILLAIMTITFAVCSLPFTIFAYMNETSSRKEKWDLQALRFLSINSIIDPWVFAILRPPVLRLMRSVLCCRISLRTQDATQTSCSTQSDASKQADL

PGE2 EC50 with compound, inactive:
Cc1cccc(/C=N/Nc2cc(N3CCOCC3)nc(N3CCOCC3)n2)c1 0.59 nM
CCSc1nnc(-c2ccc(Cl)cc2)c2ccccc12 2.31 nM
COc1ccc2c(-c3ccccc3)cc(N3CCOCC3)nc2c1 0.43 nM
COc1ccc(C2=Nn3c(nnc3C3CCCCC3)SC2)cc1OC 0.48 nM
CCOC(=O)C1=C(CC)OC(N)=C(C#N)C1c1ccsc1 (centres undefined) 0.52 nM
CCn1c2ccc(Cl)cc2c2nc3ccccc3nc21 0.4 nM
O=c1c2ccccc2nc(/C=C/c2ccccc2)n1CCc1ccccc1 0.1 nM
C=CCOc1c(Br)cc(/C=N/n2c(CC)n[nH]c2=S)cc1Br 0.13 nM
CC(C)c1nc(N2CCN(C(=O)c3ccccc3)CC2)c(C#N)c2c1COC(C)(C)C2 0.35 nM
Cc1nc2ccccn2c1C(=O)CSc1ccc(Cl)cc1Cl 5.69 nM
Cc1cc(C(=O)NCC(c2ccco2)N(C)C)no1 (centres undefined) 0.8 nM
O=S(Cc1cc(Sc2ccccc2)nc(-c2ccccc2)n1)c1ccccc1 (centres undefined) 0.32 nM
CCOC(=O)c1c(-c2ccc(C)cc2)csc1NC(=O)c1ccc(N2C(=O)CCC2=O)cc1 0.29 nM
CCOC(=O)c1[nH]c2ccc(OC)cc2c1NS(=O)(=O)c1ccc(Cl)s1 0.39 nM
CCOC(=O)c1cc2sc(C)cc2n1C(C)C(=O)OCC (centres undefined) 0.35 nM
CCOC(=O)CNC(=O)c1ccc2c(c1)OCCO2 0.46 nM
CCOC(=O)c1c(NC(=O)c2ccncc2)sc(C)c1C 0.45 nM
CCOC(=O)c1oc2ccccc2c1NC(=O)c1cccc(OC)c1OC 0.43 nM
Cc1ccccc1Cn1c(-c2cncs2)nc2ccccc21 0.55 nM
c1ccc(CCc2ccccc2-c2nc(-c3cccnc3)no2)cc1 0.18 nM
CCOC(=O)c1c(NC(=O)CSc2nnc(N)s2)sc(C)c1-c1ccc(C)cc1 0.35 nM
Cc1cccc(N=N/C(=C\O)C(=O)c2ccc(Br)cc2)c1 0.18 nM
Cc1cc(C)c(S(=O)(=O)O)c(C)n1 0.61 nM
COC(=O)c1[nH]c2ccccc2c1NS(=O)(=O)c1ccc(F)c(C)c1 0.41 nM
Cn1c(=O)[nH]c(=O)c2c1nc(CN1CCN(c3ccccc3F)CC1)n2CCCc1ccccc1 0.47 nM
S=c1[nH]nc(-c2ccc(Br)o2)n1Cc1ccccc1 0.8 nM
Cn1c(=O)c(NCCc2ccccc2)c2c3c(cccc31)C(=O)c1ccccc1-2 0.58 nM
Cc1ccc2c3c(cccc13)-c1ccccc1C2=O 0.36 nM
NC(=O)CSc1nnc(-c2cccc(S(=O)(=O)N3CCOCC3)c2)n1C1CCCCCC1 0.63 nM
Cc1noc(C)c1CSc1nc2sc3c(c2c(=O)n1C)CCCC3 0.89 nM
CCCSc1nc(N2CCCC2)c2c(c1C#N)CC(C)(C)OC2 0.26 nM
Cc1cc2ccc(C)c(C)c2nc1SCC#N 0.35 nM
C=CCn1c(CCc2cc(C(C)(C)C)c(O)c(C(C)(C)C)c2)n[nH]c1=S 0.58 nM
OCCCNc1nc(-c2ccc(Cl)cc2)nnc1-c1ccc(Br)cc1 1.44 nM
CC(OC(=O)c1oc2ccccc2c1COc1ccccc1)C(=O)NC(N)=O (centres undefined) 0.23 nM
CCOc1ccccc1NC(=O)c1ccccc1-c1nc(-c2ccccc2)no1 0.4 nM
Cc1onc(-c2ccccc2Cl)c1-c1nc(-c2ccncc2)no1 0.49 nM
Cc1nn2c(N3CCN(C(=O)c4ccco4)CC3)cc(C(C)(C)C)nc2c1-c1ccccc1 1.08 nM
Cc1ccc(NCc2n[nH]c(=S)n2Cc2ccccc2)cc1Cl 0.64 nM
O=C(O)/C=C/c1ccccc1Oc1ccc(Cl)cc1Cl 1.45 nM
COc1cc2c(cc1OC)-c1cc(Nc3ccc4c(c3)OCCO4)nc(=O)n1CC2 0.72 nM
COc1ccc(OC)c(/C=C/C(=O)N2CCCc3ccccc32)c1 0.28 nM
C=C(C)Cn1c(C)cc(C)c(S(=O)(=O)c2ccc(C)cc2)c1=O 0.32 nM
COC(=O)c1c(NC(=O)CSc2nnc(-c3ccco3)n2Cc2ccccc2)sc(C)c1C 0.82 nM
CCc1cc2cc3c(cc2nc1SCC(=O)OC(C)C)OCO3 0.14 nM
CCOC(=O)C1CCN(c2c(C(=O)c3ccccc3)cnc3ccc(CC)cc23)CC1 0.81 nM
CCOC(=O)C1CCN(c2c(C(=O)c3ccccc3)cnc3ccc(Cl)cc23)CC1 0.39 nM
O=c1[nH]c2ccc(Br)cc2c(-c2ccccc2)c1N1CCOCC1 0.39 nM
O=c1[nH]c2ccc(Cl)cc2c(-c2ccccc2)c1N1CCN(c2ccccn2)CC1 0.62 nM
O=C(Nc1cccc2cccnc12)c1ccc(Br)o1 0.36 nM
CCOP(=O)(OCC)c1nc(/C=C/c2ccccc2)oc1NCc1ccccc1 0.52 nM
CC1CCCN(C(=O)CSc2cnc3ccccc3n2)C1 (centres undefined) 1.42 nM
CCOC(=O)c1c(N)sc2c1CCC(CC)C2 (centres undefined) 0.46 nM
COCC(=O)Nc1sc2c(c1C(=O)OC)CCC(C)C2 (centres undefined) 0.38 nM
CCn1nnnc1SCC(=O)Nc1cccc(C)n1 1.23 nM
COc1cccc(C2=NN(C(=O)c3cccs3)C(O)(C(F)(F)F)C2)c1 (centres undefined) 0.25 nM
S=C(Nc1ccccc1Cl)N(Cc1ccccc1)Cc1ccccn1 0.41 nM
CN(C)c1nccc(N(Cc2ccccc2)Cc2ccccc2)c1C#N 0.29 nM
Cc1ccc(C(C)C)c(OCCn2c(=O)oc3ccccc32)c1 0.33 nM
CC(C)(C)C1CCc2onc(C(=O)Nc3cccnc3)c2C1 (centres undefined) 0.4 nM
c1ccc(C2Nc3ccccc3Oc3ccccc32)cc1 (centres undefined) 0.21 nM
O=C(NCCC1=CCCCC1)c1cccc2c1C(=O)N(C1CCCCC1)C2 1.89 nM
Cc1ccc2c(c1)N(S(=O)(=O)c1ccc(F)cc1)C(C(C)(C)C)CO2 (centres undefined) 0.45 nM
Cc1ccc(S(=O)(=O)N2c3ccccc3OCC2C(C)(C)C)cc1 (centres undefined) 0.14 nM
CCC(=O)N(CC)c1nc(-c2cc(OC)ccc2OC)cs1 0.24 nM
CCCOP(=O)(OCCC)c1nc(-c2ccccc2)oc1NCc1ccccc1 0.15 nM
CCOc1ccc(OCC)c(NC(=O)CN2CCN(c3cccc(C)c3)CC2)c1 0.86 nM
O=C(O)c1cc(C(=O)O)cc(N2C(=O)c3ccccc3C2=O)c1 0.39 nM
O=C1CCCc2ccccc2N1Cc1c(Cl)cccc1Cl 0.64 nM
O=c1c2ccccc2c(-c2ccccc2)nn1Cc1c(Cl)cccc1Cl 0.41 nM
CN(Cc1cccs1)c1nc(-c2cccnc2)nc2ccccc12 0.64 nM
CC(C)CCn1c(Oc2ccc(Cl)cc2)nc2c1c(=O)n(C)c(=O)n2C 0.31 nM
O=c1c2ccccc2c2ccccc2c(=O)n1Cc1ccco1 0.45 nM
CC(C)CCn1c(O)c(N=NC(=O)c2ccco2)c2ccccc21 0.33 nM
CCCCn1c(C)cc(C)c(S(=O)(=O)c2ccccc2C)c1=O 0.31 nM
CCCN(CCC)C(C)C(=O)NCC1(c2ccccc2)CCCC1 (centres undefined) 0.23 nM
CCSc1nc2ccccc2n1Cc1ccccc1F 0.31 nM
CC1CCN(C(C)C(=O)Nc2ccccc2-c2ccccc2)CC1 (centres undefined) 0.26 nM
Cc1ccc(S(=O)(=O)NCC(=O)OCN2C(=O)c3ccccc3C2=O)cc1 2.7 nM
Cc1ccc(S(=O)(=O)c2ccc(Oc3cccc(C)c3)cc2)cc1 0.66 nM
COc1ccc(OCC(=O)NC(=S)Nc2ccc3c4c(cccc24)CC3)cc1 11.2 nM
c1ccc(Nc2nc(N3CCNCC3)nc(N3CCOCC3)n2)cc1 0.98 nM
COc1ccc(C2=Nn3c(nnc3-c3ccccc3)SC2)cc1OC 0.88 nM
COc1ccc(-c2cc(C(F)(F)F)nc(NC3CCCC3)n2)cc1OC 0.54 nM
COc1ccc(-c2cc(C(F)(F)F)n3nc(C(=O)N(C)Cc4ccccc4)cc3n2)cc1OC 0.42 nM
Cc1cnn(-c2nc(-c3ccccc3)cc(-c3ccccc3)n2)c1 0.56 nM
CN(C)c1nc(N2CCOCC2)nc(N(c2ccccc2)c2ccccc2)n1 0.59 nM
CC(=O)c1sc2nc(-c3ccc(C)cc3)c3c(c2c1N)CCCC3 0.52 nM
O=C(/C(=C/O)N=Nc1ccccc1)c1cccs1 2.24 nM
COCCOC(=O)c1c(C)oc2ccc(OCc3ccccc3)cc12 0.53 nM
c1ccc(Oc2nc3ccccc3n3cccc23)cc1 0.38 nM
Cc1cc(C)c2c(n1)sc1c(=O)n(Cc3ccccc3Cl)nnc12 0.29 nM
O=C1c2ccccc2OC2(C=Cc3ccccc3O2)N1Cc1ccccc1 (centres undefined) 0.27 nM
Clc1ccc(-c2nn3c(-c4ccccc4)nnc3s2)cc1 1.36 nM
